# Sampled rows, rich in hits. Any-hit rate of the full collection: about 12%.
# JMJD2A Tudor inh = qHTS Assay for Inhibitors of JMJD2A-Tudor Domain; Lysine-specific demethylase 4A (Homo sapiens), O75164; Potency, µM (top dose mostly 114 µM), for the others: at the highest dose activity change, negative = inhibition, hits mostly inhibitors; hit rate 4.4% among 390,000; AlphaScreen JMJD2A-Tudor / H3K4me3 peptide binding; note: % is set by controls: 0 for no effect and ±100 for the full control effect; nearly all actives have a fitted effect of over 50% in size
# G9a block = qHTS Assay for Inhibitors of Histone Lysine Methyltransferase G9a; G9a H3K9 monomethylation, AlphaScreen, 2 h; Potency, µM (series often up to 102 µM), without a hit: at the top dose activity, negative = inhibition, usual class: inhibitors; hit rate 8.8% among 350,000; note: % is set by controls: 0 for no effect and ±100 for the full control effect; nearly all actives have a fitted effect of over 75% in size
#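 Readings reflect AlphaScreen signal from monomethyl-H3K9 antibody detection. HMT at 20 nM; substrate b-H3K9 500 nM; cofactor SAM 20 uM; 2 h RT reaction; compounds tested as titrations in qHTS with 15 min preincubation.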
# PLK1 PBD inh = qHTS for Inhibitors of PLK1-PDB (polo-like kinase 1 - polo-box domain): Primary Screen; Potency, µM, for inactives: max response, negative = inhibition, most hits filed as inhibitors; hit rate 2.8% among 360,000; Plk1 PBD binding of FITC phosphopeptide, fluorescence polarization; Serine/threonine-protein kinase PLK1 (Homo sapiens), P53350; note: series mostly up to about 57 µM; % is set by controls: 0 for no effect and ±100 for the full control effect; nearly all actives have a fitted effect of over 65% in size
# Target sequence (P53350 whole entry, looked up, the tested form may be a part): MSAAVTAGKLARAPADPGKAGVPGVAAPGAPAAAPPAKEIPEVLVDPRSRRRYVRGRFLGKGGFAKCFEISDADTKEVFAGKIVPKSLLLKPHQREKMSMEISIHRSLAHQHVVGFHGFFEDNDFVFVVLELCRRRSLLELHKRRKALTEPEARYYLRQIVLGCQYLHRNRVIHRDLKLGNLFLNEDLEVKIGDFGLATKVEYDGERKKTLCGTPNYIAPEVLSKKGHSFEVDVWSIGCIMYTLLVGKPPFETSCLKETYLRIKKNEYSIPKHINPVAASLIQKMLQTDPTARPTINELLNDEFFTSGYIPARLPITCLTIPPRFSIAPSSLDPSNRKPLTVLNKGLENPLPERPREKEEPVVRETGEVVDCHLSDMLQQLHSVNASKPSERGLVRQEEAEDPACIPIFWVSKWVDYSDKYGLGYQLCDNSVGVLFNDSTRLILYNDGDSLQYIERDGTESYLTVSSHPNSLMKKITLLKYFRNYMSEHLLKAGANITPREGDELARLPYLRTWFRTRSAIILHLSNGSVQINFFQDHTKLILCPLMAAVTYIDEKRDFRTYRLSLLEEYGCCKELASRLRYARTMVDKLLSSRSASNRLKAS
# Sfp PPTase inh = qHTS Assay for Inhibitors of Bacillus subtilis Sfp phosphopantetheinyl transferase (PPTase). 4'-phosphopantetheinyl transferase ffp (Bacillus subtilis), Q9F4F7. Biochemical Sfp PPTase activity, qHTS. Potency, µM, for inactives: largest response in the series, negative = inhibition, usual class: inhibitors. hit rate 3.5% among 310,000. AID 1490, 2009;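 note: the enzyme is Sfp with the accession as filed and its product quenches rhodamine fluorescence; 0% = enzyme reaction without inhibitor and -100% = no enzyme wells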
#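 Buffer: 50 mM Hepes-Na pH 7.6, 10 mM MgCl2, 0.01% Nonidet P-40, 0.01% BSA. Enzyme 15 nM, pre-exposed to compound 15 min; substrates then added and fluorescence change tracked over 30 min.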
# BAZ2B block = qHTS Assay for Inhibitors of BAZ2B; Bromodomain adjacent to zinc finger domain protein 2B (Homo sapiens), Q9UIF8; Potency, µM (series often up to 114 µM), without a hit: at the top dose activity change, negative = inhibition, hits mostly inhibitors; AlphaScreen BAZ2B-H3K14Ac peptide displacement; hit rate 4.4% among 360,000; note: % is set by controls: 0 for no effect and ±100 for the full control effect; nearly all actives have a fitted effect of over 60% in size
#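 BAZ2B 50 nM plus b-H3(5-23)K14Ac 50 nM, PBS pH 7.4/0.01% Tween-20, 30 min RT; compound added (max 110 uM), 30 min RT; streptavidin donor/Ni-chelate acceptor beads 10 ug/mL final, 20 min dark; AlphaScreen read.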
# HP1b binding inh = HTS for Inhibitors of HP1-beta Chromodomain Interactions with Methylated Histone Tails; AID 540317, 2011; Chromobox protein homolog 1 (Homo sapiens), P83916; Potency, µM (doses to about 114 µM), for the others: top-dose activity change, negative = inhibition, hits mostly inhibitors; hit rate 0.56% among 390,000; AlphaScreen HP1-beta / biotin-H3K9me3 peptide binding; note: nearly all actives have a fitted effect of over 70% in size
# Target sequence (P83916 whole entry, looked up): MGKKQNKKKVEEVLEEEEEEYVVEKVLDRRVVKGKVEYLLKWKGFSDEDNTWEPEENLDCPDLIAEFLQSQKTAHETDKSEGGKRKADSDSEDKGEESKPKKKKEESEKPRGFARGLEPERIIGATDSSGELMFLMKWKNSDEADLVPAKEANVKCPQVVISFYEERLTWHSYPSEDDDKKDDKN
#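 AlphaScreen: HP1-beta (50 nM) preformed 30 min with biotin-H3(1-18)K9me3 peptide (50 nM) in PBS pH 7.4, 0.01% Tween-20. Compound added for 30 min at RT, then streptavidin donor/nickel chelate acceptor beads (10 ug/mL) for 30 min.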
# * = called active by the depositor; ? = inconclusive; · = no result given; ! = a repeat was not active; [ ] = dose if it differs, or a comment. Calls come from the whole dose curve; as a rule, active = well fitted curve in the direction sought with a large enough effect; inconclusive = small, poorly fitted or top-dose-only effect, or another doubt; inactive = no such curve, though single readings can be large; an effect the other way counts as inactive or inconclusive. Potency is the fitted concentration of half-maximal effect.
SMILES,JMJD2A Tudor inh,G9a block,PLK1 PBD inh,Sfp PPTase inh,BAZ2B block,HP1b binding inh
O=C(CN1C(=O)NC2(CCOc3ccccc32)C1=O)N1CCCCC1 (stereo not drawn),-13.5%,·,-13.9%,·,·,34.4%
CCOC(=O)COc1ccc(C2NC(C(=O)O)CS2)cc1 (stereo not drawn),7.94µM*,?,-6.7%,44.7µM*,56.2µM*,?
CCCn1nc(C(=O)OCC(=O)Nc2ncc(Cl)c(C)c2Cl)c2ccccc2c1=O,-14.5%,?,-18.6%,6.3%,-16.6%,-0.8%
O=C(Nn1cc(C(=O)Nc2ccccc2F)c2ccccc2c1=O)c1cnccn1,28.2µM*,-18.1%,2.5%,6.6%,28.2µM*,23.4%
COc1cc(/C=N/N2C(C)CCCC2C)cc(Br)c1O (stereo not drawn),-31.0%,?,3.7%,?,·,-15.6%
O=C(Cc1cccc2ccccc12)Nc1ccc(Br)cc1C(=O)O,0.4%,?,-23.4%,-19.6%,-1.2%,27.4%
Cc1ccccc1N=C1NC(=O)/C(=C/c2cccn2C)S1,39.8µM*,44.7µM*,-8.9%,2.9%,?,?
CN(CCOCCOc1ccc2ccccc2c1)Cc1ccccc1,-17.5%,3.5%[59 µM],-6.1%,1.4%,-15.3%,73.7%
Cc1ccc(NC(=O)CSc2cn(CC(=O)N3CCCC3)c3ccccc23)cc1Cl,-14.7%,-19.4%[59 µM],·,·,-30.5%,36.7%
OC(COc1ccccc1)Cn1c2ccccc2c2ccccc21 (stereo not drawn),14.5%,0.9%[59 µM],6.9%,7.9%,33.6%,81.9%
COc1ccccc1C(=O)N/C(=C/c1ccc(Br)cc1)C(=O)NCCCn1ccnc1,-18.8%,0.1%,-6.7%,14.2%,-37.4%,26.1%
C=CCNC(=S)Nc1sc2c(c1C#N)CCCC2,-5.8%,44.7µM*,-24.1%,?,-30.1%,0.9%
O=C1N/C(=C/c2cccn2-c2ccc(F)cc2)C(=O)N1Cc1ccccc1,-22.2%,-30.2%[59 µM],-2.8%,-8.1%,-8.6%,9.9%
CCOC(=O)C(=Cc1ccc(N(C)C)cc1)C(=O)c1ccccc1,·,·,3.9%,·,·,·
COc1ccc(CCN(C)C(=O)CN2C(=O)NC3(CCCc4ccccc43)C2=O)cc1OC (stereo not drawn),-11.0%,-25.9%[0.501 µM],0.9%,·,-3.0%,14.5%
CCOC(=O)c1c(/N=C/N(C)C)sc(/C=N/Nc2ccccc2)c1-c1ccc(Cl)cc1,?,?,29.9µM*,14.2%,-5.6%,-4.8%
Cc1cc(Nc2ccccc2)nc(NCc2ccccc2)n1,-24.5%,2.8%[59 µM],-5.2%,25.1µM*,-12.6%,2.8%
CCCOc1ccc(C(=O)NCc2cccnc2)cc1,-2.3%,0.3%[12.7 µM],-2.2%,6.2%,-36.1%,34.4%
O=C(OCC#CCSc1nnc(-c2cccc3ccccc23)o1)c1cc(F)c(F)c(F)c1,21.1%,·,·,·,·,·
O=C(c1ccco1)N1CCN(Cc2c(Cl)cccc2Cl)CC1,-9.8%,6.8%,-8.0%,9.9%,1.9%,37.0%
CCN(C(=O)c1cccc(NC(=O)c2ccccc2)c1)C1CCCCC1,-14.6%,16.8%,-7.1%,0.2%,3.4%,7.3%
COc1ccc(CCNC(=O)c2ccc3c(c2)N(Cc2cccc(C)c2)C(=O)c2ccccc2S3(=O)=O)cc1OC,-24.2%,-43.3%[59 µM],·,·,?,16.8%
COC(=O)[C@@]1(Cc2ccccc2)[C@H]2c3cc(C(=O)N(C)C)n(CCN4CNCC4=O)c3C[C@H]2CN1C(=O)c1ccccc1,·,·,·,8.0%,·,·
CCCCc1cc(=O)oc2c(C)c(OCC(=O)N3CCC(C(=O)O)(c4ccccc4)CC3)ccc12,-22.4%,3.16µM*,-3.2%,6.4%,-26.2%,2.2%
COc1cc(CC(=O)O)c([N+](=O)[O-])cc1OC,-1.5%[11.4 µM],18.2%,-1.2%,20.1%,-10.4%,20.4%
SMILES,JMJD2A Tudor inh,G9a block,PLK1 PBD inh,Sfp PPTase inh,BAZ2B block,HP1b binding inh
COC(=O)C(CC(C)C)NS(=O)(=O)c1ccccc1Br (stereo not drawn),47.6%,·,·,1.5%,·,71.9%
CN(C)S(=O)(=O)n1cc(/C=C(\NC(=O)c2ccccc2Cl)C(=O)N2CCOCC2)c2ccccc21,10.0%,23.0%,-0.9%,18.9%,-1.8%,47.1%
O=C(Nc1cccnc1Cl)c1ccc(=O)oc1,?,35.5µM*,-12.3%,?,56.2µM*,2.5%
O=c1cc(O)c2c(=O)n(-c3ccccc3)c3c(c2o1)CCCCCC3,?,9.5%[59 µM],-1.0%,5.5%,50.1µM*,5.5%
Cc1ccc2occ(CN3CCN(c4ccccc4)CC3)c(=O)c2c1,?,-5.1%[12.7 µM],-10.7%,-10.0%,-29.8%,-9.2%
CCOC(=O)C1CCN(C(=O)c2cc3ccc4ccc(C)[nH]c4c3n2)CC1,-20.1%,14.1µM*,·,·,2.6%[57.1 µM],-1.9%
Cc1cc(N2C(=O)C(O)=C(C(=O)c3ccc(C)o3)C2c2cccc(Oc3ccccc3)c2)no1 (stereo not drawn),35.5µM*,·,23.8µM*,-26.6%,-23.8%,-32.5%[57 µM]
Cc1nnc(N2CCc3ccccc3C2)[nH]c1=O,19.2%[11.4 µM],9.2%,29.9µM*,14.1%,-1.5%,-5.4%
C=CCn1c(-c2cccc(OC)c2)nc2nc3ccccc3nc21,1.1%,-7.3%[59 µM],-9.3%,6.7%,10.0%,11.5%
CCCCC/C=C\C/C=C\C/C=C\C/C=C\CCCC(=O)C(F)(F)F,·,18.0%[59 µM],·,28.2µM*,·,·
C=CCN(c1ccc(C(=O)Nc2cccc(C)c2)cc1)S(C)(=O)=O,-14.6%,-8.4%,-16.8%,7.5%,-2.5%,-10.9%
O=c1ccc2cc(O)c(O)cc2o1,?,?,-14.5%,56.2µM*!,-26.4%,19.2%
O=C1NC(Cc2ccc(O)cc2)c2nc3ccccc3c(=O)n2-c2ncccc21 (stereo not drawn),·,·,-7.3%,·,·,·
CCOC(=O)n1cc(-c2cnc(CNC(=O)C(C)(c3ccccc3)c3ccccc3)o2)c2ccccc21,?,44.7µM*,-15.7%,0.2%,-31.4%,2.4%
COc1ccc2c(c1)O/C(=C\c1sccc1C)C2=O,-19.0%,-3.8%,-0.4%,44.7µM*,4.1%,15.4%
COC(=O)c1ccc(C2NC(=O)c3c(sc(C)c3C)N2)cc1 (stereo not drawn),-18.5%,5.62µM*,26.7µM*,15.8µM*,0.1%,10.6%
CCOCCCn1c(SCC(=O)Nc2ccc(OC)cc2)nc2ccccc2c1=O,0.0%,31.6µM*,?,50.1µM*,0.3%,-20.7%
CC(=O)NCC(=O)N[C@H](CCC(=O)O)C(=O)O,·,3.4%[59 µM],·,-2.4%,·,·
O=C1NN(c2ccccc2)C(=O)/C1=C/c1ccc(-c2ccc(Cl)c(C(=O)O)c2)o1,56.2µM*,17.8µM*,?,-4.1%,50.1µM*,?

# From PubChem BioAssay
